Here are results for 13 molecules from PubChem BioAssay (NCI).

Some test systems named below: SK-MEL-2 melanoma; EKVX NSCLC; SN12C renal; UO-31 renal; TK-10 renal; ACHN renal; A498 renal; CCRF-CEM leukemia; MOLT-4 leukemia; SR leukemia.
Assay in all cases: NCI-60 one-dose screen, 48 h (100 = growth as untreated, 0 = no growth, -100 = all killed)
Holding throughout (details): 10 µM unless noted

About 83,000 compounds went through this panel and 20% of them were active in at least one assay; those are over-represented in the sample as a whole.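 Step 1: grow cells in 96-well plates. Step 2: add test compound at a single concentration. Step 3: incubate 48 h. Step 4: record percent growth.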 Values without a mark were called inactive. Active and inactive are the calls of the source. Rule for the calls: active = growth percent below 10; inactive = the rest.

Consider `C#Cc1ccccc1NC(=O)c1sc2nc3c(cc2c1N)CCCCC3`, for which the growth in the assay on SK-MEL-2 melanoma is 101%; in the assay on EKVX NSCLC it was 84.8%; in the assay on SN12C renal, 98.2%; in the assay with UO-31 renal, 85.4%; in the assay on TK-10 renal, 117%; in the assay on ACHN renal, 101%. The growth in the assay with A498 renal is 94.1%; with CCRF-CEM leukemia, 93.8%; in the assay with MOLT-4 leukemia, 94.5%; in the assay on SR leukemia, 81.2%.
Take `CC1CCCN(CCCCCOc2ccc3oc4ccccc4c(=O)c3c2)C1` (stereo not given): the growth with SK-MEL-2 melanoma was 82.3%; in the assay on EKVX NSCLC, 84%; in the assay with SN12C renal, 64.3%; in the assay on UO-31 renal it was 61.2%; in the assay on TK-10 renal it was 82.3%; in the assay on ACHN renal, 98.9%. Also, the growth in the assay on A498 renal is 75.9%; with CCRF-CEM leukemia, 70.9%; in the assay on MOLT-4 leukemia it was 49%; in the assay with SR leukemia, 36.4%.
As for `COC(=O)c1ccc2c(c1)n(Cc1ccc3ccccc3c1)c[n+]2Cc1ccc2ccccc2c1`, the growth with SK-MEL-2 melanoma was 5.59% (active); in the assay on EKVX NSCLC it was 71%; in the assay on SN12C renal, 38.4%; in the assay with UO-31 renal it was 83.6%; in the assay on TK-10 renal, 49.1%; in the assay with ACHN renal, 99%. Besides, the growth was 80.5% in the assay on A498 renal, 27.5% in the assay on CCRF-CEM leukemia, 29.2% with MOLT-4 leukemia and -37.1% (active) in the assay with SR leukemia.
For the molecule `CN(C)CCCn1c2c(c3cc(-c4ccco4)ccc3c1=O)C(=O)c1ccccc1-2`, the growth in the assay on SK-MEL-2 melanoma is 117%; in the assay on EKVX NSCLC, 81.4%; with SN12C renal, 51.9%; in the assay with UO-31 renal, 51.6%; in the assay with TK-10 renal it was 66.3%; in the assay with ACHN renal it was 48.5%. Further, the growth is 93.7% in the assay with A498 renal, 36.2% in the assay with CCRF-CEM leukemia, 10.9% in the assay with MOLT-4 leukemia and -40.2% (active) in the assay on SR leukemia.
As for `CC1=C/C(=N\N=C2/C=C(C)CC(C)(C)C2)CC(C)(C)C1`, the growth in the assay on SK-MEL-2 melanoma was 107%; in the assay with EKVX NSCLC it was 108%; in the assay on SN12C renal it was 108%; in the assay on UO-31 renal it was 83.7%; in the assay with TK-10 renal, 95.2%; in the assay with ACHN renal, 110%. Moreover, the growth is 94.4% with A498 renal, 97.9% with CCRF-CEM leukemia, 96.3% in the assay with MOLT-4 leukemia and 97.3% with SR leukemia.
Regarding `N#CC1(C#N)C2=C(CCCC2)NC(c2c(F)cccc2Cl)C1(C#N)C#N` (stereo not given), the growth is 37.6% in the assay on SK-MEL-2 melanoma; 71.1% in the assay on EKVX NSCLC; 72.1% in the assay on SN12C renal; 70% with UO-31 renal; 99.8% with TK-10 renal; 84% in the assay with ACHN renal. The growth in the assay on A498 renal is 51.3%; in the assay with CCRF-CEM leukemia it was 36.1%; in the assay on MOLT-4 leukemia, 43.5%; in the assay with SR leukemia it was 30.1%.
Turning to `CC(=O)c1ccc(NC(=O)CSc2nnc(-c3cc(-c4ccc(Cl)cc4)nc4ccccc34)o2)cc1`, the growth in the assay with SK-MEL-2 melanoma was 87.3%; in the assay on EKVX NSCLC, 97.3%; with SN12C renal, 37.9%; in the assay on UO-31 renal it was 86.6%; in the assay with TK-10 renal, 83.7%; in the assay on ACHN renal it was 89.8%. For the same molecule, the growth is 105% with A498 renal, 60.8% in the assay with CCRF-CEM leukemia, 66.6% with MOLT-4 leukemia and 0.55% (active) in the assay on SR leukemia.
For the molecule `COc1ccc2nc(-c3ccc(Cl)cc3)cc(-c3nnc(SC/C(=N/O)c4ccccc4)o3)c2c1`, the growth in the assay with SK-MEL-2 melanoma is 61.3%; in the assay on EKVX NSCLC, 72.8%; in the assay with SN12C renal, 17.5%; in the assay on UO-31 renal, 89.7%; in the assay on TK-10 renal, 75%; in the assay with ACHN renal, 47.5%. The growth in the assay with A498 renal was 63.5%; in the assay with CCRF-CEM leukemia, 54.1%; in the assay with MOLT-4 leukemia, 52.5%; in the assay on SR leukemia, 7.97% (active).
For the molecule `COc1cc([C@H](C)c2ccc3ccccc3c2)cc(OC)c1OC`, the growth in the assay on SK-MEL-2 melanoma is 28.3%; with EKVX NSCLC it was 30.9%; in the assay with SN12C renal it was 48.3%; in the assay on UO-31 renal, 42.1%; in the assay with TK-10 renal, 61.4%; with ACHN renal it was 35.1%. Further, the growth was 12.7% in the assay on A498 renal, 16% with CCRF-CEM leukemia, 13.5% in the assay on MOLT-4 leukemia and 23.5% in the assay with SR leukemia.
Take `CCC1=C[C@H]2CN(CCc3c([nH]c4ccccc34)[C@@](C(=O)OC)(c3cc4c(cc3OC)N(C)[C@H]3[C@@](O)(C(=O)OC)[C@H](OC(C)=O)[C@]5(CC)[C@@H]6C[C@@H]6CN6CC[C@]43[C@@H]65)C2)C1`: the growth with SK-MEL-2 melanoma was 13.2%; in the assay with EKVX NSCLC it was 35.5%; in the assay with SN12C renal it was 30.1%; in the assay with UO-31 renal, 14.7%; in the assay on TK-10 renal it was 28.9%; in the assay on ACHN renal it was 19.1%. Besides, the growth in the assay with A498 renal is -15.2% (active); in the assay with CCRF-CEM leukemia, -5.97% (active); with MOLT-4 leukemia, 4.19% (active); in the assay with SR leukemia, -9.46% (active).
For the molecule `CC(=O)c1cc2c(N)c(C(=O)Nc3ccccn3)sc2nc1C`, the growth was 53.6% with SK-MEL-2 melanoma; 74.7% with EKVX NSCLC; 92.7% in the assay with SN12C renal; 86.7% with UO-31 renal; 90.8% with TK-10 renal; 98.9% in the assay with ACHN renal. Further, the growth in the assay on A498 renal is 30.3%; with CCRF-CEM leukemia, 102%; in the assay with MOLT-4 leukemia, 98.2%; in the assay on SR leukemia, 69.2%.
As for `CC(/C=C/c1ccccc1)=N/NC(=O)c1ccncc1`, the growth in the assay on SK-MEL-2 melanoma was 106%; with EKVX NSCLC it was 107%; with SN12C renal, 99.8%; in the assay with UO-31 renal it was 89%; in the assay with TK-10 renal it was 105%; in the assay on ACHN renal, 111%. The growth is 95% in the assay on A498 renal, 92.5% in the assay with CCRF-CEM leukemia, 92.2% with MOLT-4 leukemia and 88.9% in the assay on SR leukemia.
As for `COc1ccc2c(c1)OC13Oc4cc(OC)ccc4C=C1CCCCC3=C2`, the growth in the assay on SK-MEL-2 melanoma was 80.2%; with EKVX NSCLC it was 88.8%; in the assay with SN12C renal, 93.6%; in the assay with UO-31 renal, 84.7%; with TK-10 renal, 86.8%; in the assay on ACHN renal, 104%. Also, the growth in the assay on A498 renal was 98.2%; in the assay with CCRF-CEM leukemia, 80.9%; with MOLT-4 leukemia it was 80.6%; with SR leukemia, 99%.
